Source: PubChem BioAssay
HIF-2a block: HIF-2a reporter inhibitors, primary screen, luminescence, 786-0 RCC cells. 786-0 RCC cells HIF-2a reporter, luciferase luminescence, overnight. inhibition, % at 18.8 µM. 360,000 compounds, 0.72% hits. AID 624352, 2012;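 active = inhibition of the luminescence signal of 40% or more relative to plate controls, in a single-dose primary screen at 18.75 µM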
KKLEB tox: cytotoxicity in KKLEB CF airway cells, primary screen, cytotoxicity control for CF NF-kB inhibitor project, cell-based, uHTS, fluorescence assay plates | KKLEB CF airway cells viability, ATPlite luminescence, overnight; active compounds read low; cells stimulated with P. aeruginosa culture filtrate | activity change (cytotoxicity), % at 5 µM | 360,000 compounds, 0.36% hits;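 active = corrected activity change at or below -50% at 5 µM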
TROY signal inh: inhibitors of TROY-driven NF-kB signaling, primary screen, Q293 LMP1-TROYcd cells, NF-kB luciferase, uHTS; 360,000 compounds, 0.98% hits; Q293 LMP1-TROYcd NF-kB luciferase reporter, 4 h; inhibition, % at 10 µM; AID 1347056, 2019;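 active = compounds whose plate-normalised and pattern-corrected inhibition of the luciferase reporter signal at the single screening dose is 50% or more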
CF NFkB inh: inhibitors of PAF-induced NF-kB signaling, primary screen, cell-based, GFP fluorescence, uHTS | 360,000 compounds, 0.86% hits | inhibition, % at 5 µM | KKLEB NF-kB-GFP reporter, GFP fluorescence overnight | AID 588850, 2011;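 active = at least 50% inhibition at 5 µM, scaled per plate between neutral and stimulator controls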;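 also: PAF is a Pseudomonas aeruginosa culture filtrate used as stimulus; plate controls were PAF-stimulated DMSO wells for no effect and unstimulated DMSO wells for full effect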
TWEAK-Fn14 inh: inhibitors of TWEAK-Fn14 signaling, primary screen, luciferase reporter cells, uHTS; TWEAK-stimulated Fn14 reporter cells, luciferase luminescence, 8 h; inhibition, % at 10 µM; 360,000 compounds, 2% hits; AID 1159606, 2016; in the data active = inhibition above about 50%
Peg3 promoter: Peg3 promoter-driven luciferase inhibitors, primary screen, cell-based, HeLa, luciferase luminescence | 360,000 compounds, 1.7% hits | AID 588405, 2011 | HeLa PEG-Prom luciferase reporter, overnight | inhibition, % at 20 µM;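 active = inhibition of at least 50% at 20 µM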
Mdm2-MdmX confirm: retested Mdm2-MdmX interaction blockers, confirmation, cell-based, luminescence, single concentration, set 2. inhibition, % at 8 µM. SaOS-2 split-luciferase Mdm2/MdmX complementation. shares compounds with HIF-2a block. 740 compounds, 99% hits;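 active = mean inhibition of the luminescence signal across two replicates at or above 26 percent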
Target sequence (O15151 whole entry, looked up): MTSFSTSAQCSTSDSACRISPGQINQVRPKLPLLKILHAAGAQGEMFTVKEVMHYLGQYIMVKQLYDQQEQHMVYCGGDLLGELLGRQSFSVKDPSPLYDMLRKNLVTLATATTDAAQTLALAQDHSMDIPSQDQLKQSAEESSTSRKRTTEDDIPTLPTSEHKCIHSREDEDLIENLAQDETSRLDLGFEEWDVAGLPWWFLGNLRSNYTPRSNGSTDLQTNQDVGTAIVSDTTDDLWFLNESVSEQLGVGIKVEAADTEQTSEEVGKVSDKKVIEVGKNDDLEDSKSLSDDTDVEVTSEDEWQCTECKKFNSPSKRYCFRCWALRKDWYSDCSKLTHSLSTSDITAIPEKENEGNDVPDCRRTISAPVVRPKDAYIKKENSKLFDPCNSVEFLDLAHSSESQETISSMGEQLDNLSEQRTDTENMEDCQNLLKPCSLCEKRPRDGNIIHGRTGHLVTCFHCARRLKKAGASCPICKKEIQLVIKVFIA
Target sequence (Q00987 whole entry, looked up): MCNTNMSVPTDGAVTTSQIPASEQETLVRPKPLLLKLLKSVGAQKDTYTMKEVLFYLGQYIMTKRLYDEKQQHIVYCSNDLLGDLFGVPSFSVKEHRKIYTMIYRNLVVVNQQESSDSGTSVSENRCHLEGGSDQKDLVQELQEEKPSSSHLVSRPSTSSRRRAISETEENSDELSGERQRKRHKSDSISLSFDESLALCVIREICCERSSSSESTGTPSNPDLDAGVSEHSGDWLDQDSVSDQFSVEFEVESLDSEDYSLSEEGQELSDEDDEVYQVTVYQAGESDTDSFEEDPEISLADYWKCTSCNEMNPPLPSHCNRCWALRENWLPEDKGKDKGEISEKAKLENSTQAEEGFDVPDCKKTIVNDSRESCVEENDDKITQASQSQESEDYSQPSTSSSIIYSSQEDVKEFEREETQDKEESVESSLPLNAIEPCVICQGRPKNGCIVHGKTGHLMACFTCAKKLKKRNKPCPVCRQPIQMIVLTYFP
HIF-2a inh conf: HIF-2a reporter inhibitor retest, confirmation, luminescence, 786-0 RCC cells | HIF-2a luciferase reporter luminescence, overnight | shares compounds with HIF-2a block | inhibition, % at 18.8 µM | 1,800 compounds, 56% hits;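 active = mean inhibition across four replicates of at least 40 percent at the single tested concentration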
HIF-1a cs: HIF-1a luciferase reporter signal reduction – MiaPaCa-2 cells, single concentration, counter-screen for HIF-2a inhibitor project, confirmation | shares compounds with HIF-2a block | MiaPaCa-2 HIF-1a luciferase reporter, desferoxamine, overnight | inhibition, % at 18.8 µM | 1,800 compounds, 72% hits;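 active = mean inhibition of the reporter signal across four replicates at the single tested dose of 50% or more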
The depositor's hits bear a star; / = no result given; ! = a repeat was not active. Only some compounds are listed: those with a hit (about 4% of all), similar ones and a draw of the others.

SMILES	HIF-2a block	KKLEB tox	TROY signal inh	CF NFkB inh	TWEAK-Fn14 inh	Peg3 promoter	Mdm2-MdmX confirm	HIF-2a inh conf	HIF-1a cs
CCN(CC)c1ccc(C2Nc3cccc4cccc(c34)N2)cc1	-42.6	12.9	-46.1	-26.5	-2.3	-88.2	/	/	/
COc1ccccc1[C@@]1(C)ON(c2ccccc2C(F)(F)F)C1=O	66.0*	1.2	10.6	44.8	34.6	77.2*	/	24.4	101.5*
CC(NC(=O)c1ccco1)C(=O)N1CCN(S(=O)(=O)c2ccccc2C#N)CC1 (configuration not stated)	7.8	-28.7	13.7	17.1	-7.1	5.7	/	/	/
CCOC(=O)C(CC)(CC)C(=O)/C=C/c1cccc(Br)c1	86.5*	0.9	2.2	24.2	59.4*	109.0*	/	69.4*	104.5*
O=C(Nc1ccc(OCc2ccccc2Cl)cc1)c1cccnc1	47.6*	-3.2	13.5	6.6	35.9	7.5	/	83.1*	88.9*
Cc1ccc(-n2nc3c(N4CCC(C(=O)NCc5ccccc5C)CC4)nnc(C)c3c2C)cc1	85.4*	-15.0	12.3	28.2	-16.3	88.6*	/	20.7	62.1*
OC(c1cc(-c2ccc(C(F)(F)F)cc2)nc(C(F)(F)F)c1)C1CCCCN1 (configuration not stated)	75.3*	-70.5*	31.7	68.0*	-3.2	109.2*	103.2*	5.4	106.5*
COC(=O)[C@@]12C[C@@H](CC(=O)NCc3ccc(OC)c(OC)c3)C(=O)N(Cc3ccco3)C1=CCC(C)(C)C2	2.0	/	/	/	/	/	/	/	/
c1ccc(-c2cn(-c3ccccc3)c3ncnc(N4CCCCC4)c23)cc1	26.4	-13.7	28.6	27.0	17.0	40.2	/	/	/
O=C1c2ccccc2C(=O)c2c1cccc2N(CCO)CCO	-49.3	-4.5	-29.6	-12.2	1.5	-14.3	/	/	/
COc1cc2c3nnc(-c4ccc(F)cc4)c-3cn(Cc3cccc(F)c3)c2cc1OC	27.0	-4.4	-7.2	-51.5	-19.4	95.8*	103.2*	/	/
COc1ccc(C2c3ccc(O)cc3Oc3ncn(Cc4ccccc4)c(=N)c32)cc1OC (configuration not stated)	58.5*	-0.2	38.0	7.7	36.4	22.1	/	9.0	50.9*
CN(C)c1ccc(/C=N/Nc2cccc(C(=O)O)c2)cc1	24.6	2.0	-59.7	13.7	-13.9	-161.7	/	/	/
COc1ccc([C@H]2CC(=O)C=C(c3cccc(C#N)c3)C2)cc1	-64.6	-3.2	-15.2	8.0	-22.8	-16.1	/	/	/
COc1ccc2cc(CCNC(=O)c3ccc4c(c3)OCO4)c(=O)[nH]c2c1	38.2*	-9.7	0.8	-24.1	15.0	11.1	/	-11.7	3.1
CCOc1ccc(C(=O)/C=C/c2cc(OC)c(OC)c(OC)c2)cc1	65.9*	-24.7	29.3	5.2	42.4	62.2*	/	52.6*	103.3*
COC(=O)c1ccccc1NC1=C/C(=N\S(=O)(=O)c2cccs2)c2ccccc2C1=O	-28.0	-71.6*	51.5*!	83.1*	99.3*	86.2*	96.5*	/	/
O=C1C=CC(=O)N1c1cccc(-c2ccccc2)c1	75.6*	4.7	-28.8	7.5	-8.6	108.5*	/	67.6*	39.9
CSc1nnc(NC(=O)c2nc(S(=O)(=O)Cc3ccccc3F)ncc2Cl)s1	68.5*	-78.9*	7.3	95.2*	97.2*	105.9*	102.2*	24.2	105.9*
CC(C)(C)c1ccc(Cn2nnc3c(=O)[nH]c(C4CCCN(C(=O)c5cccs5)C4)nc32)cc1 (configuration not stated)	42.5*	5.0	14.4	-1.8	-4.4	39.1	/	13.9	84.1*
CC(C)(C)C(c1nc2ccccc2[nH]1)n1c(-c2cc(Cl)cc(Cl)c2)nc2ccccc21 (configuration not stated)	2.0	/	/	/	/	/	/	/	/
CCOC(=O)c1cc(-c2csc(Nc3c(C)cc(C)cc3C)n2)on1	57.5*	-5.2	-7.4	15.9	-19.8	13.2	/	19.1	15.8
O=C(C(=Cc1ccc(F)cc1)C(=O)c1ccccc1)c1ccccc1	84.8*	-6.6	-56.4	36.6	78.0*	99.6*	/	43.3*	102.3*
O=C(CCNS(=O)(=O)c1ccc(Br)cc1)NCCCSc1ccccc1	8.8	-18.3	-17.3	5.7	9.2	10.7	/	/	/
CC(=O)c1c(C)[nH]c(C(=O)NCc2ccccc2Cl)c1C	-19.5	-2.2	-13.9	-19.1	-8.4	-9.0	/	/	/
SMILES	HIF-2a block	KKLEB tox	TROY signal inh	CF NFkB inh	TWEAK-Fn14 inh	Peg3 promoter	Mdm2-MdmX confirm	HIF-2a inh conf	HIF-1a cs
CC(C)CC(=O)NC(=S)Nc1ccc(CN2CCOCC2)cc1	-1.8	-2.8	2.2	-4.4	-3.2	-3.4	/	/	/
CC1(CCc2ccc3c(c2)OCO3)NCCc2c1[nH]c1ccccc21 (configuration not stated)	20.4	-1.7	-3.0	-9.3	3.6	44.7	/	/	/
COc1ccc(-c2oc3ncn(CCN4CCOCC4)c(=N)c3c2-c2ccc(OC)cc2)cc1	45.4*	-24.5	-16.1	14.2	-7.1	38.6	/	12.3	85.5*
Cn1c2c(c(=O)n(C)c1=O)C(C(F)(F)F)(C(F)(F)F)N=C(c1ccc(Cl)cc1)N2	11.8	-49.8	57.1*	66.8*	62.1*	47.7	97.0*	/	/
OC(c1ccccc1)C(O)C(c1ccccc1)N1CCCCC1 (configuration not stated)	1.7	-2.2	-7.1	7.9	5.2	6.1	/	/	/
COC(=O)COc1cccc(NC(=O)C(c2ccccc2)c2ccccc2)c1	9.3	3.4	0.8	-15.6	-4.0	1.6	/	/	/
CSc1ccccc1NC(=O)CN(C)CC(=O)c1c(C)[nH]c2ccccc12	26.8	6.5	0.3	-2.5	0.3	18.8	/	/	/
COC(=O)c1ccccc1NC(=O)c1noc2c1CCCC2	-178.7	2.6	-36.0	-4.7	-38.7	-46.0	/	/	/
Cc1nnc(NC(=O)c2ccc3c(c2)OCO3)s1	-183.5	4.7	-39.0	-0.4	0.9	-159.8	/	/	/
